Tests used:
Assay in all cases: DAPPL (digital affinity profiling via proximity ligation, sequencing); 10 mM Tris-HCl pH 7.5, 50 mM NaCl, 1 mM DTT, 4% glycerol, room temperature, 30 min; GST-TFs on glutathione beads, 16-mer random dsDNA library, 0.1% formaldehyde crosslink after washing; high values mean tight binding
Conditions in all cases: protein: recombinant; tags: N-terminal GST; dsDNA, one strand shown
FLI1 = molecular target: T1, FLI1 (Homo sapiens, UniProt Q01543 1-452)
T1 sequence: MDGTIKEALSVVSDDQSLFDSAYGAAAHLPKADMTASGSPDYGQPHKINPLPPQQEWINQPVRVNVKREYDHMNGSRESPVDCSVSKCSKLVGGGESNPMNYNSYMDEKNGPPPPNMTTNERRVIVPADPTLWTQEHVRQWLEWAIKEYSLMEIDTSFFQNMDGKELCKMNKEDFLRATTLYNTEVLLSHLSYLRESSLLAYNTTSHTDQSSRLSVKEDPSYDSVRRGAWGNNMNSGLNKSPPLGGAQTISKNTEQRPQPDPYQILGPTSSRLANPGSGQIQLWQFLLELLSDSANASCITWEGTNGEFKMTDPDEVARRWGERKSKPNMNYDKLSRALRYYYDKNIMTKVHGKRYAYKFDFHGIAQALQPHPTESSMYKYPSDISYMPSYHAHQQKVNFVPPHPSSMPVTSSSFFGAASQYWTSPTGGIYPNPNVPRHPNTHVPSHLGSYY
In short: (§1)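 Human transcription factors carrying a GST fusion were produced in yeast, bound to glutathione beads, tagged with DNA barcodes and pooled together with a tag-only sample. Each pool was held with 200 nmole of a random double-stranded 16-mer DNA library in Tris/NaCl/DTT/glycerol buffer for 30 min at room temperature, then washed, crosslinked in 0.1% formaldehyde, proximity-ligated with BsaI/T4 ligase (1 h, 37 °C), PCR-amplified and sequenced on an Illumina NextSeq500. Binding signal is the read frequency of each hexamer for a given factor divided by its frequency in the tag-only sample.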

ELK1 = molecular target: T2, ELK1 (Homo sapiens, UniProt P19419 1-428)
T2 sequence: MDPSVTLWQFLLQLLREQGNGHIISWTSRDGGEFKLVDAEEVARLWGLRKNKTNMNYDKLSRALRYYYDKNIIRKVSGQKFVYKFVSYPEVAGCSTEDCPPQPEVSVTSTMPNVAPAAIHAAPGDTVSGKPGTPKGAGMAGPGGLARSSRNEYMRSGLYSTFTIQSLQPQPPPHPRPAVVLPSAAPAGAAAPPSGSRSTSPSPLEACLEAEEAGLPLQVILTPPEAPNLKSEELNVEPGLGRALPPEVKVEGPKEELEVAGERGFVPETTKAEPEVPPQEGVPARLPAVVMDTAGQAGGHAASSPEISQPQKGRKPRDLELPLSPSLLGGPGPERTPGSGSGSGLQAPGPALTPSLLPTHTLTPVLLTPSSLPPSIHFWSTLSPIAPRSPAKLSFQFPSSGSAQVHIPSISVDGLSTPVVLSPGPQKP
In short: as §1

ERG = molecular target: T3, ERG (Homo sapiens, UniProt P11308 1-479)
T3 sequence: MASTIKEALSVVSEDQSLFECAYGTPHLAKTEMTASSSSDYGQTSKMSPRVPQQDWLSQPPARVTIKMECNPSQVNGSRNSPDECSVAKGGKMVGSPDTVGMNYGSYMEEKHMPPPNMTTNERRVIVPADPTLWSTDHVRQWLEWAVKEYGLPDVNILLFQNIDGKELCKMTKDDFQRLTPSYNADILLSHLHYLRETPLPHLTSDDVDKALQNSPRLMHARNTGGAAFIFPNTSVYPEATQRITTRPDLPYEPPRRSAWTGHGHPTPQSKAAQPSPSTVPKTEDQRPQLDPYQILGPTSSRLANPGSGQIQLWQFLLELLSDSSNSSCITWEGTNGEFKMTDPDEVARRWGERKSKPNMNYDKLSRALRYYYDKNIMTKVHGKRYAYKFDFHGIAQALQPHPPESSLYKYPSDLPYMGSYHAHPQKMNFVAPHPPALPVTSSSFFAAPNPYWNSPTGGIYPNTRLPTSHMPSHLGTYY
In short: as §1

EHF = molecular target: T4, EHF (Homo sapiens, UniProt Q9NZC4 1-300)
T4 sequence: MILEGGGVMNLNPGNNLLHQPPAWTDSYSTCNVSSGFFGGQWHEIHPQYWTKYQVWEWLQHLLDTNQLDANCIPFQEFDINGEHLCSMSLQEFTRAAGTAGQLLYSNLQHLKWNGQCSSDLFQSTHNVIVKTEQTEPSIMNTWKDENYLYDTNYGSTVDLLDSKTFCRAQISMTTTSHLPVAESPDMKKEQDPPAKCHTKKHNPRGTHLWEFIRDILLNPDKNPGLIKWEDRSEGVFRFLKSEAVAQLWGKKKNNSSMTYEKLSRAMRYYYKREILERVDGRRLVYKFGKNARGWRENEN
In short: as §1

SPIB = SPIB (Homo sapiens, UniProt Q01892 1-262)
Chain of SPIB (Q01892 whole entry): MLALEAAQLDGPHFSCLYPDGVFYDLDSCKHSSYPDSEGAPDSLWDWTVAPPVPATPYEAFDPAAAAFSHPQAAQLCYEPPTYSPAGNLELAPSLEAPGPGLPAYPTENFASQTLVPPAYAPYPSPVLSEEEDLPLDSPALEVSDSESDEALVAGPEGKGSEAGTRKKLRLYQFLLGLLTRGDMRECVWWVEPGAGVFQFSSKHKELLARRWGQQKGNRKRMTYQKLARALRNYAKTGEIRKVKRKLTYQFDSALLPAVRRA
In short: as §1

FEV = molecular target: T5, FEV (Homo sapiens, UniProt Q99581 1-238)
T5 sequence: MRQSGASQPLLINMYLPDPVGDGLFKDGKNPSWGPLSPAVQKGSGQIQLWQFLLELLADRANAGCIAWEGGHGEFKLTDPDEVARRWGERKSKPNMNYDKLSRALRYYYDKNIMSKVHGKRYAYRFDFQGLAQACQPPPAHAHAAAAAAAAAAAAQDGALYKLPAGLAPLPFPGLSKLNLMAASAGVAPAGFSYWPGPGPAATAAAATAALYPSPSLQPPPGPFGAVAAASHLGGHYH
In short: as §1

SPIC = molecular target: T6, SPIC (Homo sapiens, UniProt Q8N5J4 1-248)
T6 sequence: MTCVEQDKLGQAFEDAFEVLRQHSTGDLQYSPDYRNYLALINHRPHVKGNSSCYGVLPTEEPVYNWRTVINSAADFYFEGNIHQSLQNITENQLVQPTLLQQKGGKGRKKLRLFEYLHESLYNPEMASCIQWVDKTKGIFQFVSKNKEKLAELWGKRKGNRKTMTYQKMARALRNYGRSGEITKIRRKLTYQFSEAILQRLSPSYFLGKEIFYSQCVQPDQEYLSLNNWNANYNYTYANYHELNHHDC
In short: as §1

ELK4 = molecular target: T7, ELK4 (Homo sapiens, UniProt P28324-2 1-405)
T7 sequence: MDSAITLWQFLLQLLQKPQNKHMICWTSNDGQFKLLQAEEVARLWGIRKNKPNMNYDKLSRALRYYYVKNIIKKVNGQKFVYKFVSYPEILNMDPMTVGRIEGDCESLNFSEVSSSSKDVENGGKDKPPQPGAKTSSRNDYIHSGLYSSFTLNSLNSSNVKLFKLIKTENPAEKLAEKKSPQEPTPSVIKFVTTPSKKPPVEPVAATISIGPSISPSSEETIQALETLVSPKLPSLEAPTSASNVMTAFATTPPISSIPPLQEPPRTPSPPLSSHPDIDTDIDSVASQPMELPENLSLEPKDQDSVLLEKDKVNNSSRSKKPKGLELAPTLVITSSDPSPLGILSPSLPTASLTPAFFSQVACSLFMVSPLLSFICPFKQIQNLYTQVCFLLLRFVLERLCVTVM
In short: as §1

ETV7 = molecular target: T8, ETV7 (Homo sapiens, UniProt Q9Y603 1-341)
T8 sequence: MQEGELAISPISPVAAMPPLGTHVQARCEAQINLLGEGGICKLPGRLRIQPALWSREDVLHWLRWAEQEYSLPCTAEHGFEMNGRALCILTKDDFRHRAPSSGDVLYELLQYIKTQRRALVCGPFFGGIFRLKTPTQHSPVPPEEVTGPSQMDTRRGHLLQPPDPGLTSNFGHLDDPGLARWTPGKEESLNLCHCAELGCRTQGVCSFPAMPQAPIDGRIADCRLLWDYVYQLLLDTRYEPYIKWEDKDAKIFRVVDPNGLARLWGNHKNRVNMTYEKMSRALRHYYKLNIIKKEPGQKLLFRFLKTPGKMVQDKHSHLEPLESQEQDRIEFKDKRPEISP
In short: as §1

ETV3 = molecular target: T9, ETV3 (Homo sapiens, UniProt P41162-2 1-143)
T9 sequence: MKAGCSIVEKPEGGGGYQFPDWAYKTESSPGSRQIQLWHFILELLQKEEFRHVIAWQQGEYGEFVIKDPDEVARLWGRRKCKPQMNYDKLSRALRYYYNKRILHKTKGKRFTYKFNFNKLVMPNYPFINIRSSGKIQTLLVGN
In short: as §1

GABPA = molecular target: T10, GABPA (Homo sapiens, UniProt Q06546 1-454)
T10 sequence: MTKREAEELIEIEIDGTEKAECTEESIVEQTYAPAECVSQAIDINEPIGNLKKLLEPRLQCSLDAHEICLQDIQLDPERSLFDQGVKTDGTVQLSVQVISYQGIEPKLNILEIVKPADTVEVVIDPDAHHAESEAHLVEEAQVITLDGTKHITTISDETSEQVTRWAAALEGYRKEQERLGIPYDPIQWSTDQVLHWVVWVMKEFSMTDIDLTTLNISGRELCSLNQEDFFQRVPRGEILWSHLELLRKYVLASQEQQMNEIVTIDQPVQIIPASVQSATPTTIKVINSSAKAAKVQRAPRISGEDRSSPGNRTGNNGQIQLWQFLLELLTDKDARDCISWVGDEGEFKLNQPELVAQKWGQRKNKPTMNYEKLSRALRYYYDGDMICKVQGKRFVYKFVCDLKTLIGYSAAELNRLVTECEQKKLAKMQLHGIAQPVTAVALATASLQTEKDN
In short: as §1

ELF1 = ELF1 (Homo sapiens, UniProt P32519 1-619)
Chain of ELF1 (P32519 whole entry): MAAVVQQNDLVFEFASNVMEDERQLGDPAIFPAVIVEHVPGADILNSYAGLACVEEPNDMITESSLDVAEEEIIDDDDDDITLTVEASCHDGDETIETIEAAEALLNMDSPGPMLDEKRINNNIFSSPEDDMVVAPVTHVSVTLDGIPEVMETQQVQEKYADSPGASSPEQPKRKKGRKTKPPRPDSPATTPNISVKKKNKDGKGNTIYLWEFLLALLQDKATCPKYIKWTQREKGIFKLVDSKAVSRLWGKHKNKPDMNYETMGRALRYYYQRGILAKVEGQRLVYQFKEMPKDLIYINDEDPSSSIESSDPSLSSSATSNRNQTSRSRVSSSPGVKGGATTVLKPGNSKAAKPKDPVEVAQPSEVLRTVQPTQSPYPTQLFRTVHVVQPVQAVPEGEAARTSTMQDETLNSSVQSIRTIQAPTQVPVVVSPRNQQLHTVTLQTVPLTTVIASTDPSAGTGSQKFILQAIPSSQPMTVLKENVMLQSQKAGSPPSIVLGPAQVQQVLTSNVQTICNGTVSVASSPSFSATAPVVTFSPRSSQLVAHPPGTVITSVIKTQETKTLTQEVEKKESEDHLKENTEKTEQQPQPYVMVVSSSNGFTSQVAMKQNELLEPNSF
In short: as §1

ELF4 = ELF4 (Homo sapiens, UniProt Q99607 1-663)
Chain of ELF4 (Q99607 whole entry): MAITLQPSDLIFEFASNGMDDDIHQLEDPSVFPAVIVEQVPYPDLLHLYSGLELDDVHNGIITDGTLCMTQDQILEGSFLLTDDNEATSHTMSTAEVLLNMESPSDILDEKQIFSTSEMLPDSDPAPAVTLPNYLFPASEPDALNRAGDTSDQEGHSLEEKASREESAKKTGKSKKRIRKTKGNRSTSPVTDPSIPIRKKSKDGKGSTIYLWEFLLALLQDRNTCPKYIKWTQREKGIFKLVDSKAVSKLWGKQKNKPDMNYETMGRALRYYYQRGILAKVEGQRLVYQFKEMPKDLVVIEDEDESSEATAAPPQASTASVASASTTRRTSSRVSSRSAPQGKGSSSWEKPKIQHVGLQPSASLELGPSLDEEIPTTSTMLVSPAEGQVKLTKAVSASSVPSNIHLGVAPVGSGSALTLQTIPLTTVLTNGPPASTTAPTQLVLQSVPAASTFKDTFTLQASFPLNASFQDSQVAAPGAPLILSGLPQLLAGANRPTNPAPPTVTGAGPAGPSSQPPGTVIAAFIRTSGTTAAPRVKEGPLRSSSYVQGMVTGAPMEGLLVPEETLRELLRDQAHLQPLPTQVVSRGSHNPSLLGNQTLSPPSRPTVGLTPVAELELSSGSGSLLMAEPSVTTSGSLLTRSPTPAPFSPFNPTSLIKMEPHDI
In short: as §1

ELF3 = molecular target: T11, ELF3 (Homo sapiens, UniProt P78545 1-371)
T11 sequence: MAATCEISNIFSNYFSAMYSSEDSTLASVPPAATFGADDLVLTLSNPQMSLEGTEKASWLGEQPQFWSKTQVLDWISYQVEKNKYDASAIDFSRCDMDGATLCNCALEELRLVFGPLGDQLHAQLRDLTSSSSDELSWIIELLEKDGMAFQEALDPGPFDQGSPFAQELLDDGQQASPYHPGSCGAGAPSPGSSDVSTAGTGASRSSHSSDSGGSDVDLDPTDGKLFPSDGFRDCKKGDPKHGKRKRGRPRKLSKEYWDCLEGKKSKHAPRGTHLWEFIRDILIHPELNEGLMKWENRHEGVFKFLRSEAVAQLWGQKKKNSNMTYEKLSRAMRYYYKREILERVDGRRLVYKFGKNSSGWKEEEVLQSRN
In short: as §1

ERF = molecular target: T12, ERF (Homo sapiens, UniProt P50548 1-548)
T12 sequence: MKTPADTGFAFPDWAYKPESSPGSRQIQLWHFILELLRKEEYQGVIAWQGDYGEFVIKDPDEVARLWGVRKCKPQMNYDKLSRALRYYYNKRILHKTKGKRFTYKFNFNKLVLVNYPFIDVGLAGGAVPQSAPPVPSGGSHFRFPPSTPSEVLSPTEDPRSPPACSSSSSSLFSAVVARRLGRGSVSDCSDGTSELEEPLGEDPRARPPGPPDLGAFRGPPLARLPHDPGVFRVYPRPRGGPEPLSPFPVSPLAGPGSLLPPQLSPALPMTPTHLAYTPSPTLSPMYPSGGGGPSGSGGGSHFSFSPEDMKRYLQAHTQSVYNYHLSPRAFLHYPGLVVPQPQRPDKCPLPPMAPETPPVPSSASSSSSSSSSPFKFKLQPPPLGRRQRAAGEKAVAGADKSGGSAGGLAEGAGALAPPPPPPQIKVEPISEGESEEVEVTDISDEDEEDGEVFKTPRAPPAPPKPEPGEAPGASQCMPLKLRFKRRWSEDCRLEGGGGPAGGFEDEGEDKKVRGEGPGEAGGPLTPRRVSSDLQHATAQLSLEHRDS
In short: as §1

Row | Sequence | binding signal (FLI1) | binding signal (ELK1) | binding signal (ERG) | binding signal (EHF) | binding signal (SPIB) | binding signal (FEV) | binding signal (SPIC) | binding signal (ELK4) | binding signal (ETV7) | binding signal (ETV3) | binding signal (GABPA) | binding signal (ELF1) | binding signal (ELF4) | binding signal (ELF3) | binding signal (ERF)
1 | GCAGCC | 1.01 fold enrichment (6-mer frequency, TF over GST control) | 1.05 fold enrichment (6-mer frequency, TF over GST control) | 1.04 fold enrichment (6-mer frequency, TF over GST control) | 1.03 fold enrichment (6-mer frequency, TF over GST control) | 1.08 fold enrichment (6-mer frequency, TF over GST control) | 1.03 fold enrichment (6-mer frequency, TF over GST control) | 1.03 fold enrichment (6-mer frequency, TF over GST control) | 1.11 fold enrichment (6-mer frequency, TF over GST control) | 1.02 fold enrichment (6-mer frequency, TF over GST control) | 1 fold enrichment (6-mer frequency, TF over GST control) |  |  |  |  | 
2 | CACCCA | 1.1 fold enrichment (6-mer frequency, TF over GST control) | 1.12 fold enrichment (6-mer frequency, TF over GST control) |  |  | 1.03 fold enrichment (6-mer frequency, TF over GST control) |  |  | 1.04 fold enrichment (6-mer frequency, TF over GST control) | 1.03 fold enrichment (6-mer frequency, TF over GST control) |  | 1.11 fold enrichment (6-mer frequency, TF over GST control) | 1.01 fold enrichment (6-mer frequency, TF over GST control) | 1.12 fold enrichment (6-mer frequency, TF over GST control) | 1.14 fold enrichment (6-mer frequency, TF over GST control) | 1.06 fold enrichment (6-mer frequency, TF over GST control)

Source: article PMC7862700, “An all-to-all approach to the identification of sequence-specific readers for epigenetic DNA modifications on cytosine”
